Bioassay records from PubChem BioAssay.
TIM10 inh – TIM10 yeast growth inhibition | S. cerevisiae TIM10 strain growth, BacTiter-Glo luminescence, 24 h | inhibition, % at 10 µM | actives 1.4% (n = 330,000);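 active = inhibition of 40% or more at the single tested concentration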;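 also: wild-type TIM10 isogenic control strain grown at permissive 25 °C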
PfHsp90 set2 – inhibits growth of yeast expressing Plasmodium falciparum Hsp90 | S. cerevisiae expressing PfHsp90, BacTiter-Glo ATP, 48 h; yeast lacking PDR1 and PDR3 efflux regulators | inhibition, % at 9.4 µM | actives 0.32% (n = 310,000);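 active = every replicate shows inhibition above about 80%, whatever the replicate mean, limit read from the data; inconclusive = mean inhibition reaches the set limit but some replicate falls short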
V-ATPase pH – yeast V-ATPase proton transport regulation by pHLuorin | response, % at 10 µM | S. cerevisiae, pHLuorin cytosolic pH fluorescence | actives 0.37% (n = 350,000) | AID 504577; in the data active = response mostly above about 7.3%, no sharp cut-off; inactive = mostly below about 5.4%; also: actives read high
SKKanGAS inh – inhibitors of SKKanGAS S. pyogenes growth in kanamycin (SK-promoter or general growth effect). BacTiter-Glo, 6 h. inhibition, % at 7.5 µM. actives 1.3% (n = 300,000). AID 1662;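 active = mean replicate score, as percent of positive control median, at least 50; inconclusive = mean below 50 but one replicate at or above 50; inactive = mean and every replicate below 50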;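 also: strain carries kanamycin resistance gene driven by streptokinase promoter and grows in 40 µg/ml kanamycin; loss of luminescence reflects streptokinase promoter inhibition or plain growth inhibition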
tim10-1 inh – inhibits growth of tim10-1 mutant yeast; S. cerevisiae tim10-1 ts strain growth, BacTiter-Glo, 24 h; inhibition, % at 20 µM; actives 2.2% (n = 330,000); AID 463190;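 active = inhibition of at least 40%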;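 also: mutant grown at 25 °C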
tim23-1 inh – growth inhibitors of tim23-1 mutant yeast | actives 1.3% (n = 330,000) | inhibition, % at 20 µM | S. cerevisiae tim23-1 growth, BacTiter-Glo luminescence, 24 h;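 active = growth inhibition of the mutant yeast at or above 50%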;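 also: temperature-sensitive mutant grown at 25 °C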
tim10-1 confirm – confirmation of tim10-1 mutant yeast growth inhibitors; actives 56% (n = 7,400); S. cerevisiae tim10-1 ts strain growth, BacTiter-Glo, 24 h; inhibition, % at 20 µM; shares compounds with tim10-1 inh;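 active = inhibition of yeast growth at or above a set limit in either of two repeat tests at 20 µM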;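 also: tim10-1 mutant grown at permissive 25 °C to find synthetic lethal compounds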
Each line names hits and unclear results; the compound was inactive in the other large screens (follow-up assays come after a bar, where shown). Only some compounds are listed: those with a hit (about 4.6% of all), similar ones and a draw of the others.

Cc1sc(N/N=C/c2ccco2)nc1-c1ccccc1	tim10-1 inh 43 | tim10-1 confirm inactive
COc1ccc(S(=O)(=O)N2CCOCC2)cc1NC(=O)Cc1ccc2c(c1)OCCO2	none (no result: SKKanGAS inh)
CC(C)(C)C1CCc2nc(NC(=O)Cc3cn4ccsc4n3)sc2C1 (stereo not drawn)	tim10-1 inh 57 | tim10-1 confirm 34
Cc1ccc(CNS(=O)(=O)c2ccc(-c3cnc(C4CC4)o3)cc2)cc1	none
CC(C)c1ccc(NC(=O)C(c2ccc3c(c2)OCO3)N2CCCCC2)cc1 (stereo not drawn)	none
COc1ccc(C)cc1NS(=O)(=O)c1ccc(-c2cnc(C3CC3)o2)cc1	tim10-1 inh 43 | tim10-1 confirm inactive
Cc1ccc(S(=O)(=O)N(C)CC(=O)O/N=C(\N)c2cccc(Br)c2)cc1	tim10-1 inh 49.8 | tim10-1 confirm 52.0
CC(C)COc1ccc(CNC(=S)Nc2ccccc2)cc1Cl	none
COc1ccc(C(Nc2ccccn2)c2c(NC(=O)c3ccco3)sc(C)c2C)cc1 (stereo not drawn)	tim10-1 inh 41 | tim10-1 confirm inactive
CC1CCCC12NC(=O)NC2=O (stereo not drawn)	none (no result: TIM10 inh, SKKanGAS inh, tim10-1 inh, tim23-1 inh)
CN(C)c1ccc([C@@H]2[C@@H]([N+](=O)[O-])[C@H]3C=Cc4ccccc4N3[C@H]2C(=O)c2ccc(Cl)cc2)cc1	tim10-1 inh 44.8 (no result: SKKanGAS inh) | tim10-1 confirm inactive
CCOC(=O)c1ccc(Oc2cn[nH]c2-c2ccc(O)cc2O)cc1	none
Cc1ccc(C)c(S(=O)(=O)ON2C(=O)c3ccccc3C2=O)c1	tim10-1 inh 70 (no result: SKKanGAS inh) | tim10-1 confirm 52
Cc1ccc(S(=O)(=O)NC(=O)c2cc(C)n(-c3ccc(N(C)C)cc3)c2C)cc1	none
COc1ccc(N(C)S(=O)(=O)c2cccc(C(=O)Nc3nc4ccccc4[nH]3)c2)cc1	tim10-1 inh 40.7 | tim10-1 confirm inactive
C=CC[C@]12C=C(OC)C(=O)C=C1O[C@@H](c1ccc3c(c1)OCO3)[C@H]2C	none (no result: PfHsp90 set2)
CC(C)CCN(C(=O)Nc1ccccc1)C(C)c1cccs1 (stereo not drawn)	tim10-1 inh 43 (no result: PfHsp90 set2, SKKanGAS inh) | tim10-1 confirm 31
Oc1ccc(CN2CCC(Cc3ccccc3)CC2)c2cccnc12	none (no result: PfHsp90 set2, V-ATPase pH)
COc1ccc(COC(=O)Nc2cc3c(C(F)(F)F)nn(C)c3s2)cc1	tim10-1 inh 43.8 | tim10-1 confirm inactive
Cc1ccc(CN(C)C(=O)CSc2nnc3n2CCCCC3)c(C)c1	none (no result: SKKanGAS inh)
CCN(CC)c1ccc(C2Nc3cccc4cccc(c34)N2)c(O)c1	tim10-1 inh 42.7 (no result: SKKanGAS inh) | tim10-1 confirm inactive
Cc1nn(C)cc1/C=N/NC(=S)Nc1ccc(Cl)cc1Cl	none
O=C1c2cccc3c(N4CCCCC4)ccc(c23)C(=O)N1CCO	tim10-1 inh 46.1 | tim10-1 confirm inactive
CCOC(=O)c1ccc(CNCc2ccccc2)cc1	none
COc1ccc(C(=O)c2cnc(/N=C/N(C)C)s2)cc1	tim10-1 inh 44 (no result: PfHsp90 set2) | tim10-1 confirm 36
O=[N+]([O-])c1c(C(Cl)Cl)nn(-c2ccccc2)c1N1CCOCC1	tim10-1 inh 44 | tim10-1 confirm 35
COc1ccc(Cl)cc1NC(=O)CN1CCC(n2nnc3cc(C)ccc32)CC1	SKKanGAS inh inconclusive | tim10-1 confirm inactive
CC(C)(C)c1ccc(C(=O)NC2CCS(=O)(=O)C2)cc1 (stereo not drawn)	none
O=C(c1cc(C2CC2)nn1-c1ccccc1)N1CCN(c2ccccc2O)CC1	none (no result: SKKanGAS inh)
COc1ccc(-c2csc(-n3ncc(C(=O)O)c3C(F)(F)F)n2)cc1	none
CCCCn1c(N)c(N(CC(C)C)C(=O)CN2C(=O)c3ccccc3C2=O)c(=O)[nH]c1=O	none
COCc1cc(C)n(CC(=O)Nc2ccc3c(c2)OCO3)c(=O)c1C#N	none
Cc1c(Cl)cccc1N=c1c([N+](=O)[O-])nn(-c2ccccc2)n1O	none
CCOC(=O)n1c(=O)n(Cc2ccccc2Cl)c2ccccc21	tim10-1 inh 42.7 | tim10-1 confirm 33.3
Cc1ncc(CN2CCCC(C(=O)Nc3ccc(-c4cccc(F)c4)cc3)C2)n1C (stereo not drawn)	none
C=CCn1c(=O)n2ncnc2c2c3c(sc21)CCCC3	none (no result: TIM10 inh, tim10-1 inh, tim23-1 inh)
C=CCSc1nc(N(CC)CC)c2sccc2n1	tim10-1 inh 44 | tim10-1 confirm inactive
O=C(NCCCSc1ccccc1)c1cc(Br)ccc1O	PfHsp90 set2 93.7, tim10-1 inh 46.3 | tim10-1 confirm inactive
O=C(CSc1ccccn1)Nc1nonc1[N+](=O)[O-]	SKKanGAS inh inconclusive
O=C(O)c1ccc(N2C(=O)CC(N3CCC(c4nc5ccccc5[nH]4)CC3)C2=O)cc1 (stereo not drawn)	none
CN1C[C@@H]2[C@@H]3C(=O)N(C)C(=O)[C@@H]3[C@](Cc3ccccc3)(C1=O)N2C(=O)c1ccccc1	none (no result: TIM10 inh, SKKanGAS inh, tim10-1 inh, tim23-1 inh)
COc1ccc(C2NC(=S)NC(O)(C(F)(F)F)C2C(=O)c2cccs2)cc1 (stereo not drawn)	tim10-1 inh 42.6 (no result: PfHsp90 set2) | tim10-1 confirm inactive
CC(C)C[C@H](N)c1nnc(SCC(=O)Nc2ccc(Br)cc2)o1	tim10-1 inh 43.4 | tim10-1 confirm inactive
O=S(=O)(c1ccc(-c2csc(-c3cccnc3)n2)cc1)N1CCCC1	tim10-1 inh 44 | tim10-1 confirm 39
Cc1cc(C)nc(NNC(=O)c2ccccc2O)n1	none
O=C(c1cc(C2CC2)nn1-c1ccccc1)N1CCN(c2ccccn2)CC1	tim10-1 inh 41.8 (no result: SKKanGAS inh) | tim10-1 confirm inactive
C/C(=N\Nc1nc(C)c(C)s1)c1ccc([N+](=O)[O-])cc1	none
Cc1ccc(/C=C2\CCCC3=C2NC(=S)NC3c2ccc(C)cc2)cc1 (stereo not drawn)	none
COc1cc(CN2C(=O)C(NC(=O)c3ccco3)(C(F)(F)F)C3=C2CC(C)(C)CC3=O)cc(OC)c1 (stereo not drawn)	tim10-1 inh 47 | tim10-1 confirm inactive
CCOC(=O)Cc1csc2nc3sc(C)c(C)c3c(=O)n12	tim10-1 inh 43 | tim10-1 confirm inactive
O=S(=O)(C/C(=C/CO)S(=O)(=O)c1ccccc1)c1ccccc1	tim10-1 inh 44.2 | tim10-1 confirm inactive
CC(Sc1nc(NCc2ccccc2)nc(N(C)C)n1)C(=O)Nc1ccccc1 (stereo not drawn)	none
CCCCCCC(=O)c1c(C)[nH]c(C(=O)OCC)c1C	tim10-1 inh 40 | tim10-1 confirm inactive
O=C(Nc1cccc(Cl)c1)c1csc(-c2ccccc2)n1	tim10-1 inh 44 | tim10-1 confirm inactive
CCOC(=O)c1ccc(N=c2ssnc2Cl)cc1	tim10-1 inh 41 | tim10-1 confirm 40
CN(CC(=O)O/N=C(\N)c1ccc([N+](=O)[O-])cc1)S(=O)(=O)c1ccc2ccccc2c1	tim10-1 inh 45.3 (no result: PfHsp90 set2) | tim10-1 confirm 47.0
CCCCOC(=O)c1ccc(NC(=O)COC(=O)CSc2nc(C)cc(C)n2)cc1	tim10-1 inh 46 | tim10-1 confirm inactive
COc1ccc(NC(=O)CSc2nc(C)cc(C)n2)cc1	none
